VHR inh color – inhibitors of human VHR1 phosphatase (DUSP3) | P51452 | recombinant VHR phosphatase, colorimetric substrate read-out | inhibition, % at 20 µM | 0.7% of 50,000 active; in the data active means inhibition above about 60%
Target sequence (P51452 whole entry, looked up): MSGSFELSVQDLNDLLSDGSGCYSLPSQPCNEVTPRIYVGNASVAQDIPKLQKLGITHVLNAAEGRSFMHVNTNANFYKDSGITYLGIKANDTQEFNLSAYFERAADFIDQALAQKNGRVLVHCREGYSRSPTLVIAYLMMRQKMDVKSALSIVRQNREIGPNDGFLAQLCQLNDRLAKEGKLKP
Large screens that a line does not name were inactive. The sample as a whole holds a higher share of hits than the screen did.

CCN(CC)C(=O)c1sc(NC(=O)c2ccc(OC)cc2)c(C(=O)OC)c1C	none
Cc1ccc(-c2[nH]n3c(=O)c(Cl)c(C)nc3c2C)cc1	none
O=C1NC(=S)N(c2ccccc2F)C(=O)/C1=C/c1ccc(I)o1	VHR inh color 86
COc1ccc(-c2nc3sc4c(c3c(=O)[nH]2)CCCC4)cc1C	VHR inh color 61
Cc1ccc(N=C2NC(=O)/C(=C/c3ccc(F)cc3)S2)cc1Cl	none
O=C1NC(=S)N/C1=C/c1ccc(-c2cc(C(=O)O)ccc2Cl)o1	none
CCN1C(=O)/C(=C\c2cccc(OS(=O)(=O)c3ccc(C)cc3)c2)SC1=S	none
CC(C(=O)Nc1ccccc1Br)N1C(=O)c2ccccc2C1=O (stereo not drawn)	none
COc1ccc(C2C3=C(CC(c4ccccc4)CC3=O)Nc3ccccc3N2C(=O)C(C)C)cc1OC (stereo not drawn)	VHR inh color 99.1
O=c1nc(/C=C/c2ccc(Cl)cc2)cc(C(F)(F)F)[nH]1	none
Cc1cc(N2C(=O)NC(=O)/C(=C\c3ccsc3)C2=O)ccc1Br	none
CCC(C(=O)NCc1ccccc1)c1ccccc1 (stereo not drawn)	none
CCc1c(C)nc2ccc(Br)cc2c1SCC(=O)O	none
O=C1CC(NCCc2ccc(Cl)cc2)C(=O)N1c1ccc(Cl)cc1 (stereo not drawn)	none
COc1ccc(C2=NN(C(C)=O)C(c3ccccc3OC)C2)cc1 (stereo not drawn)	none
Cc1cc(Cl)ccc1OCCCC(=O)Nc1nc2ccc(S(C)(=O)=O)cc2s1	none
NC1=NC(=O)/C(=C\c2ccc(-c3ccc([N+](=O)[O-])cc3)o2)S1	VHR inh color 77
O=C(O)C1Nc2ccc([N+](=O)[O-])cc2C2C=CCC12 (stereo not drawn)	VHR inh color 96.5
O=C(N/N=C/c1ccc(-c2ccc(Cl)cc2)o1)c1ccccc1	none
CC(C)(C)c1ccc(S(=O)(=O)N/N=C/c2ccc3c(c2)OCO3)cc1	VHR inh color 111
O=C(c1ccc(F)cc1)N1CCN(Cc2ccc3c(c2)OCO3)CC1	none
COC(=O)COc1ccc(/C=C2\C(=O)NC(=O)N(c3ccc(F)cc3)C2=O)cc1OC	none
O=C(Cc1ccc(F)cc1)Nc1cccc2ccccc12	none
COc1ccc(/C=N/Nc2nc(-c3ccc(C)cc3)nc3ccccc23)cc1OC	none
CCN1C(=O)/C(=C\c2ccc(-c3ccc(F)cc3)o2)SC1=S	none
Cc1cc2[nH]c(=O)cc(-c3ccccc3)n2n1	none
O=C1/C(=C/c2ccc(Cl)cc2)SC(=S)N1CCc1ccccc1	none
CC1(C)OC(=O)C(=Cc2ccc(I)o2)C(=O)O1	VHR inh color 86.8
O=[N+]([O-])c1cccc(C2Nc3ccc(Cl)cc3C3C=CCC32)c1 (stereo not drawn)	none
Cc1ccc(N(CC(=O)Nc2ccccc2Br)S(C)(=O)=O)cc1Cl	none
O=C1NN(c2ccccc2)C(=O)/C1=C/c1cccn1-c1ccc([N+](=O)[O-])cc1	none
CCOC(=O)c1ccc2c(c1)C1C=CCC1C(c1cccc3ccccc13)N2 (stereo not drawn)	none
COc1ccc(/C=C/c2cc[n+](C)cc2)cc1	none
NC(=O)c1c(N)sc2c1CCCCCCCCCC2	VHR inh color 100.4
O=C(O)CC(Cc1ccccc1)C(=O)O (stereo not drawn)	none
O=C(Nc1ccc(N=Cc2ccc([N+](=O)[O-])cc2)cc1)c1ccccc1Br	none
CN=C(NS(=O)(=O)c1ccccc1)c1ccccc1	none
COc1cc(/C=N\n2nnnc2N)ccc1OCc1ccc(C)cc1	none
Cc1ccc(S(=O)(=O)Nc2c(C)cc(C)cc2C)c(C)c1	none
Cc1cc(C)nc(SCC(=O)Oc2ccc3c(C)cc(=O)oc3c2)n1	none
O=[N+]([O-])c1ccc(-c2ccc(C(=S)N3CCOCC3)o2)cc1	none
O=C1c2ccccc2C(=O)N1CC(O)Cn1c2ccccc2c2ccccc21 (stereo not drawn)	none
NNc1ccc(/C=C/c2ccc(NN)cc2S(=O)(=O)O)c(S(=O)(=O)O)c1	none
Cc1ccc(S(=O)(=O)N(CC(O)CN(CC(C)C)CC(C)C)c2cccc(C)c2)cc1 (stereo not drawn)	none
O=C(NC(Nc1ccc(F)cc1)C(Cl)(Cl)Cl)c1ccco1 (stereo not drawn)	none
CCOc1ccc(N2C(=O)/C(=C/c3ccc(C)o3)C(=O)NC2=S)cc1	none
COc1ccc(NCN2C(=O)CSC2=O)cc1	none
COc1ccc(/C=C/C(=O)Nc2ccccc2Cl)cc1OC	none
O=C(Cn1cc(C=C2C(=O)NC(=S)NC2=O)c2ccccc21)Nc1ccccc1	none
C=CCN1C(=O)/C(=C\c2ccc(-c3ccc(C)cc3Br)o2)C(=O)NC1=S	VHR inh color 88
COC(=O)c1ccc2c(c1)C1C=CCC1C(c1cccc3ccccc13)N2 (stereo not drawn)	none
COc1ccccc1NC(=O)/C=C/c1cc(Br)cs1	none
Cc1ccc(C(=O)c2oc3ccccc3c2C)cc1	none
Cc1ccc(C)n1-c1cc(C(=O)O)ccc1Cl	VHR inh color 83.0
CCOc1ccc(N2C(=O)CC(N3CCC(C(N)=O)CC3)C2=O)cc1 (stereo not drawn)	none
CCOc1ccc(C(=O)Nc2cc(=O)n(C)c(=O)n2C)cc1	none
Cc1ccc(S(=O)(=O)/N=C2\C=CC(=O)C=C2Cl)cc1	none
O=C(O)C1C(C(=O)Nc2ccccc2)C2C=CC1C21CC1 (stereo not drawn)	none
O=C1C(Cl)=CC(=NS(=O)(=O)c2ccc(Cl)cc2)c2ccccc21	none
N#C/C(=C\c1ccc(Cl)cc1Cl)c1nc(-c2ccc(Br)cc2)cs1	none
Cc1ccc(S(=O)(=O)/N=C2\C=C(Sc3ncn[nH]3)C(=O)c3ccccc32)cc1	VHR inh color 64
O=C1C=CC(=O)c2c1c(-c1ccccc1)nn2-c1ccccc1	VHR inh color 86
O=C1NC(=O)N(c2ccccc2)C(=O)/C1=C\c1cccn1-c1ccc([N+](=O)[O-])cc1	none
CN(C)CCOC(=O)CN1C(=O)S/C(=C/c2ccc(Br)cc2)C1=O	none
COc1cc(/C=C2\SC(=Nc3ccc(C)c(Cl)c3)NC2=O)ccc1O	VHR inh color 68.1
CCCCCCCCn1c(C)cc(=O)[nH]c1=O	none
CCOc1ccc(N2C(=O)/C(=C/c3ccco3)C(=O)NC2=S)cc1	VHR inh color 80.1
COC(=O)c1c(-c2ccc(OC)c(OC)c2)csc1N	none
COc1ccccc1NC(=O)C1=C(C)NC(=S)NC1c1ccc([N+](=O)[O-])cc1 (stereo not drawn)	none
COc1cccc(/C=C2/C(=O)NC(=O)N(c3cc(C)cc(C)c3)C2=O)c1O	none
CCOc1ccc(-n2c(-c3ccccc3)nc3c(cnn3-c3ccccc3)c2=O)cc1	none
COc1ccc(CNc2ccc(C)c(C)c2)c(OC)c1	none
CC(C)OC(=O)c1c(-c2ccccc2)csc1N	none
COc1ccc(Oc2ccc(Oc3ccc(OC)cc3)cc2)cc1	none
O=C1NN(c2ccc(Cl)c(Cl)c2)C(=O)/C1=C/c1cc([N+](=O)[O-])ccc1O	none
O=C1C(=Cc2ccc(I)o2)C(=O)c2ccccc21	none
COc1ccc2c(c1)c(/C=C/c1nc3ccccc3c(=O)n1-c1cccc([N+](=O)[O-])c1)c(C)n2C	none
CC(=O)Oc1ccc(C2C(C(=O)OC(C)C)=C(C)NC3=C2C(=O)CC(C)(C)C3)cc1 (stereo not drawn)	none
COc1cccc(C(=O)Nc2ccc3c(c2)OCCO3)c1	none
CCOC(=O)c1c(NC(=O)c2ccc(C)c([N+](=O)[O-])c2)sc(C(=O)Nc2ccccc2OC)c1C	VHR inh color 116.4
O=C1NC(=S)N(c2ccc(Cl)cc2)C(=O)/C1=C/C=C/c1ccccc1	none
COc1ccc(Nc2nc(-c3ccc4ccccc4c3)cs2)cc1	none
CC(Oc1ccc2oc(-c3ccccc3)c(C(=O)O)c2c1)C(=O)O (stereo not drawn)	VHR inh color 80.6
CCOP(=O)(OCC)C(Nc1cc(Cl)cc(Cl)c1)c1ccc(Br)cc1 (stereo not drawn)	none
C=CCN1C(=O)/C(=C\c2ccc(OS(=O)(=O)c3ccccc3)c(OCC)c2)SC1=S	none
C=CCN1C(=O)/C(=C/c2ccccc2Cl)C(=O)NC1=S	none

Bioassay records as filed in PubChem.
